# Calls of active or inactive are those of the source. How the source made its calls: active means hit-call score of the fitted dose curve at least 0.9, where 1 is the maximum; inactive means score below 0.9.
# What was measured:
# [1] = read-out: Thrombomodulin, THBD (gene 7056); assay: BSK_CASM3C_Thrombomodulin: BioMAP Diversity Plus: CASM3C Assay for Thrombomodulin Biomarker Activity (AID 2283051); details: primary human coronary artery smooth muscle cells; actives raise or lower the signal;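 further: thrombomodulin protein level measured by ELISA 24 h after dosing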
# [2] = read-out: Tissue Factor, F3 (gene 2152); assay: BSK_CASM3C_TissueFactor: BioMAP Diversity Plus: CASM3C Assay for Tissue Factor Biomarker Activity (AID 2283052); details: primary human coronary artery smooth muscle cells; actives raise or lower the signal;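 further: cell surface tissue factor protein level read by ELISA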
# [3] = read-out: Interferon-gamma inducible Protein 10 (IP10), CXCL10 (gene 3627); assay: BSK_hDFCGF_IP10: BioMAP Diversity Plus: hDFCGF Assay for Interferon-gamma inducible Protein 10 (IP10) Biomarker Activity (AID 2283053); details: primary human foreskin fibroblasts; actives raise or lower the signal
# Summary of the method: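 IP-10 levels, quantified by ELISA, are taken from human foreskin fibroblast cultures 24 h after chemical treatment, with DMSO serving as negative control and baseline for bidirectional analysis.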
# [4] = read-out: Urokinase-type plasminogen activator receptor (uPAR), PLAUR (gene 5329); assay: BSK_CASM3C_uPAR: BioMAP Diversity Plus: CASM3C Assay for Urokinase-type plasminogen activator receptor (uPAR) Biomarker Activity (AID 2283054); details: primary human coronary artery smooth muscle cells; actives raise or lower the signal;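 further: cell-surface uPAR protein level quantified by ELISA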
# [5] = read-out: Vascular cell adhesion molecule 1 (VCAM1), VCAM1 (gene 7412); assay: BSK_CASM3C_VCAM1: BioMAP Diversity Plus: CASM3C Assay for Vascular cell adhesion molecule 1 (VCAM1) Biomarker Activity (AID 2283055); details: primary human coronary artery smooth muscle cells; actives raise or lower the signal;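 further: VCAM-1 protein level quantified by ELISA on the cells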
# [6] = read-out: Collagen III, COL3A1 (gene 1281); assay: BSK_hDFCGF_CollagenIII: BioMAP Diversity Plus: hDFCGF Assay for Collagen III Biomarker Activity (AID 2283056); details: primary human foreskin fibroblasts; actives raise or lower the signal
# Summary of the method: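 Cells: human foreskin fibroblasts, primary. Dosing followed by 24 h incubation, then ELISA for collagen III. Both increases and decreases scored relative to DMSO.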
# [7] = read-out: Epidermal growth factor receptor (EGFR), EGFR (gene 1956); assay: BSK_hDFCGF_EGFR: BioMAP Diversity Plus: hDFCGF Assay for Epidermal growth factor receptor (EGFR) Biomarker Activity (AID 2283057); details: primary human foreskin fibroblasts; actives raise or lower the signal
# Summary of the method: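 Measured by ELISA: EGFR levels on primary human foreskin fibroblasts 24 h after chemical treatment, analysed relative to DMSO with bidirectional fitting.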
# [8] = read-out: Interleukin-8 (IL8), CXCL8 (gene 3576); assay: BSK_hDFCGF_IL8: BioMAP Diversity Plus: hDFCGF Assay for Interleukin-8 (IL8) Biomarker Activity (AID 2283058); details: primary human foreskin fibroblasts; actives raise or lower the signal
# Summary of the method: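 IL-8 levels from compound-treated primary human fibroblasts were read by ELISA at 24 h, with DMSO serving as baseline for bidirectional fitting.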
# [9] = read-out: Macrophage colony-stimulating factor (MCSF), CSF1 (gene 1435); assay: BSK_hDFCGF_MCSF: BioMAP Diversity Plus: hDFCGF Assay for Macrophage colony-stimulating factor (MCSF) Biomarker Activity (AID 2283060); details: primary human foreskin fibroblasts; actives raise or lower the signal
# Summary of the method: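 M-CSF levels, determined by ELISA, are taken at 24 h after dosing human skin fibroblasts. Responses in either direction are fitted with DMSO serving as the baseline.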
# [10] = BSK_hDFCGF_SRB: Viability Assessment in the BioMAP Diversity Plus: hDFCGF Assay (AID 2283061); details: primary human foreskin fibroblasts;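 further: cells exposed to compound for 24 h before the read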
# Summary of the method: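 Cells were dosed with test chemical, cultured 24 h, fixed with 10% TCA, then stained with 0.1% SRB and read at 560 nm. The fibroblasts were human foreskin primary cells, and DMSO served as baseline.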
# [11] = read-out: TIMP metallopeptidase inhibitor 1 (TIMP1), TIMP1 (gene 7076); assay: BSK_hDFCGF_TIMP1: BioMAP Diversity Plus: hDFCGF Assay for TIMP metallopeptidase inhibitor 1 (TIMP1) Biomarker Activity (AID 2283062); details: primary human foreskin fibroblasts; actives raise or lower the signal
# Summary of the method: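 Fibroblasts from human foreskin are treated with test chemical and harvested at 24 h. TIMP-1 is quantified by ELISA, and gain or loss of signal is scored against DMSO.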
# [12] = read-out: Monokine induced gamma interferon (MIG), CXCL9 (gene 4283); assay: BSK_hDFCGF_MIG: BioMAP Diversity Plus: hDFCGF Assay for Monokine induced gamma interferon (MIG) Biomarker Activity (AID 2283063); details: primary human foreskin fibroblasts; actives raise or lower the signal
# Summary of the method: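 MIG signal, determined by ELISA, reflects 24 h chemical exposure of human skin primary fibroblasts. DMSO serves as negative control and baseline.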
# [13] = read-out: Matrix Metallopeptidase 1 (MMP1), MMP1 (gene 4312); assay: BSK_hDFCGF_MMP1: BioMAP Diversity Plus: hDFCGF Assay for Matrix Metallopeptidase 1 (MMP1) Biomarker Activity (AID 2283064); details: primary human foreskin fibroblasts; actives raise or lower the signal
# Summary of the method: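 Primary human foreskin fibroblasts in the hDFCGF system were dosed with test chemical, and MMP1 was measured by ELISA 24 h later. Values come from bidirectional curve fitting against the DMSO baseline.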
# [14] = read-out: Vascular cell adhesion molecule 1 (VCAM1), VCAM1 (gene 7412); assay: BSK_hDFCGF_VCAM1: BioMAP Diversity Plus: hDFCGF Assay for Vascular cell adhesion molecule 1 (VCAM1) Biomarker Activity (AID 2283065); details: primary human foreskin fibroblasts; actives raise or lower the signal;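 on AC50: VCAM-1 protein level quantified by ELISA after 24 h chemical exposure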
# Summary of the method: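 Cells are dosed, cultured for 24 h, then VCAM-1 is quantified by ELISA; signal increases and decreases are both fitted relative to DMSO.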
# [15] = read-out: Plasminogen activator inhibitor-1 (PAI1), SERPINE1 (gene 5054); assay: BSK_hDFCGF_PAI1: BioMAP Diversity Plus: hDFCGF Assay for Plasminogen activator inhibitor-1 (PAI1) Biomarker Activity (AID 2283066); details: primary human foreskin fibroblasts; actives raise or lower the signal
# Summary of the method: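 PAI-1 levels, determined by ELISA, served as the endpoint in human foreskin fibroblast cultures exposed to compound for 24 h, with DMSO as baseline.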
# [16] = read-out: Intercellular Adhesion Molecule 1 (ICAM1), ICAM1 (gene 3383); assay: BSK_KF3CT_ICAM1: BioMAP Diversity Plus: KF3CT Assay for Intercellular Adhesion Molecule 1 (ICAM1) Biomarker Activity (AID 2283067); details: primary human keratinocytes with fibroblasts; actives raise or lower the signal
# Summary of the method: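 Dose the keratinocyte/fibroblast co-culture, wait 24 h, measure ICAM-1 by ELISA, then fit increases or decreases against DMSO. Cytotoxicity is checked in parallel cultures by SRB total-protein staining.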
# [17] = read-out: Interferon-gamma inducible Protein 10 (IP10), CXCL10 (gene 3627); assay: BSK_KF3CT_IP10: BioMAP Diversity Plus: KF3CT Assay for Interferon-gamma inducible Protein 10 (IP10) Biomarker Activity (AID 2283068); details: primary human keratinocytes with fibroblasts; actives raise or lower the signal
# Summary of the method: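 Human keratinocyte plus foreskin fibroblast primary co-culture exposed to test chemical for 24 h; IP-10 measured by ELISA. Concentration-response fitted bidirectionally against DMSO control as baseline.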
# [18] = BSK_KF3CT_SRB: Viability Assessment in the BioMAP Diversity Plus: KF3CT Assay (AID 2283069); details: primary human keratinocytes with fibroblasts;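 further: total protein by sulforhodamine B staining as a cytotoxicity measure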
# Summary of the method: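 Human primary keratinocyte plus foreskin fibroblast co-culture exposed to chemicals for 24 h. Total protein measured by 0.1% sulforhodamine B staining after 10% TCA fixation, read at 560 nm; bidirectional fitting versus DMSO baseline.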
# [19] = read-out: Interleukin-1 alpha (IL1a), IL1A (gene 3552); assay: BSK_KF3CT_IL1a: BioMAP Diversity Plus: KF3CT Assay for Interleukin-1 alpha (IL1a) Biomarker Activity (AID 2283070); details: primary human keratinocytes with fibroblasts; actives raise or lower the signal
# Summary of the method: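 Human keratinocyte plus foreskin fibroblast primary co-culture, sampled 24 h after chemical dosing. IL-1a measured by ELISA; responses fitted bidirectionally against DMSO baseline (negative control), so gain or loss of signal both count.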
smiles,measurement,setting,value
CC(=O)C1(C)CC2=C(CCCC2(C)C)CC1C (centres undefined),outcome,[1],inactive
same,AC50,[2],11.6 µM (active)
same,AC50,[3],13.8 µM (active)
same,AC50,[4],12.3 µM (active)
same,AC50,[5],11.4 µM (active)
same,AC50,[6],10.5 µM (active)
same,AC50,[7],6.8 µM (active)
same,AC50,[8],31.7 µM (active)
same,AC50,[9],10.9 µM (active)
same,AC50,[10],11.2 µM (active)
same,AC50,[11],12 µM (active)
same,AC50,[12],14.2 µM (active)
same,AC50,[13],12.8 µM (active)
same,AC50,[14],9.73 µM (active)
same,AC50,[15],11.8 µM (active)
same,AC50,[16],12.3 µM (active)
same,AC50,[17],11.2 µM (active)
same,AC50,[18],10.2 µM (active)
same,AC50,[19],13.1 µM (active)
C=C(C)C(=O)OCCOCCOCCOC(=O)C(=C)C,outcome,[1],inactive
same,outcome,[2],inactive
same,outcome,[3],inactive
same,outcome,[4],inactive
same,outcome,[5],inactive
same,outcome,[6],inactive
same,outcome,[7],inactive
same,outcome,[8],inactive
same,AC50,[9],0.0819 µM (active)
same,outcome,[10],inactive
same,outcome,[11],inactive
same,outcome,[12],inactive
same,outcome,[13],inactive
same,outcome,[14],inactive
same,AC50,[15],0.0518 µM (active)
same,outcome,[16],inactive
same,outcome,[17],inactive
same,outcome,[18],inactive
same,AC50,[19],0.041 µM (active)
C1=CC2C3C=CC(C3)C2C1 (centres undefined),outcome,[1],inactive
same,outcome,[2],inactive
same,outcome,[3],inactive
same,outcome,[4],inactive
same,outcome,[5],inactive
same,outcome,[6],inactive
same,outcome,[7],inactive
same,outcome,[8],inactive
same,outcome,[9],inactive
same,outcome,[10],inactive
same,outcome,[11],inactive
same,outcome,[12],inactive
same,outcome,[13],inactive
same,outcome,[14],inactive
same,outcome,[15],inactive
same,outcome,[16],inactive
same,outcome,[17],inactive
same,outcome,[18],inactive
same,outcome,[19],inactive
Clc1cc(Cl)c(-c2c(Cl)c(Cl)cc(Cl)c2Cl)cc1Cl,outcome,[1],inactive
same,outcome,[2],inactive
same,AC50,[3],16 µM (active)
same,outcome,[4],inactive
same,outcome,[5],inactive
same,AC50,[6],4.19 µM (active)
same,outcome,[7],inactive
same,AC50,[8],15.8 µM (active)
same,AC50,[9],8.48 µM (active)
same,AC50,[10],14.7 µM (active)
same,AC50,[11],10 µM (active)
same,outcome,[12],inactive
same,AC50,[13],18.5 µM (active)
same,AC50,[14],14.5 µM (active)
same,AC50,[15],2.94 µM (active)
same,outcome,[16],inactive
same,AC50,[17],15.5 µM (active)
same,AC50,[18],13.7 µM (active)
same,AC50,[19],2.95 µM (active)
CCCCN(CCCC)C(=O)N(CCCC)CCCC,outcome,[1],inactive
same,AC50,[2],11.7 µM (active)
same,AC50,[3],11.1 µM (active)
same,AC50,[4],20 µM (active)
same,AC50,[5],12.8 µM (active)
same,AC50,[6],7.43 µM (active)
same,outcome,[7],inactive
same,outcome,[8],inactive
same,AC50,[9],9.49 µM (active)
same,AC50,[10],10.3 µM (active)
same,AC50,[11],9.64 µM (active)
same,AC50,[12],11.9 µM (active)
same,AC50,[13],11.5 µM (active)
same,AC50,[14],9.04 µM (active)
same,AC50,[15],11 µM (active)
same,AC50,[16],8.66 µM (active)
same,AC50,[17],11 µM (active)
same,AC50,[18],8.91 µM (active)
same,AC50,[19],10.5 µM (active)
O=C1OC2(c3ccccc31)c1ccc(O)c(Br)c1Oc1c2ccc(O)c1Br,outcome,[1],inactive
same,outcome,[2],inactive
same,AC50,[3],20 µM (active)
same,outcome,[4],inactive
same,outcome,[5],inactive
same,outcome,[6],inactive
same,outcome,[7],inactive
same,outcome,[8],inactive
same,AC50,[9],20 µM (active)
same,outcome,[10],inactive
same,outcome,[11],inactive
same,outcome,[12],inactive
same,outcome,[13],inactive
same,AC50,[14],7.49 µM (active)
same,outcome,[15],inactive
same,outcome,[16],inactive
same,outcome,[17],inactive
same,outcome,[18],inactive
same,AC50,[19],20 µM (active)

# From PubChem BioAssay (EPA / NIEHS)
